Screening data (PubChem BioAssay)
Lmaj promast – inhibitors of Leishmania major promastigote growth | Leishmania major promastigotes, resazurin fluorescence viability | actives 9% (n = 200,000) | inhibition, % at 10 µM; in the data active means inhibition above about 50%;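 further: promastigotes grown with compound for 44 hours at 28 °C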
Insulin prom up – MIN6 insulin promoter up-regulation; MIN6 insulin promoter-GFP reporter, high-content imaging; stronger effect = higher value; z-score at 5 µM; actives 0.3% (n = 190,000); AID 1625;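 active means z-score above 3 at 5 µM with at least 500 cells counted in the well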
ROMK mod – modulates human ROMK potassium channel activity; actives 2% (n = 130,000); P48048; B-score at 10 µM; Tet-inducible ROMK, thallium flux fluorescence; actives lie on both sides;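 active means signal ratio slope over the read window, or its plate-corrected B-score, at least 3 SD from the plate mean, either direction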;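 further: B-score of the F/F0 ratio slope over 7 to 12 s after thallium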
KCC2 mod – KCC2 (human) Cl- transport modulation | KCC2 cells, thallium flux FluoZin-2 fluorescence | B-score of Tl+ flux slope (higher = more flux/activation; lower = inhibition) at 10 µM | actives 2.2% (n = 190,000) | AID 1456;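 active means thallium flux slope and its plate-corrected score both differing from the plate sample mean at a set confidence after two filtering rounds, in either direction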;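 further: slope of fluorescence scaled to starting intensity during 10 to 20 s after thallium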
WT yeast gro inh – growth inhibition of WT yeast, mitochondrial fusion screen. mitochondrial fusion phenotypic screen, WT strain. inhibition, % at 10 µM. actives 2.1% (n = 190,000); in the data active means inhibition above about 58%; tested in S. cerevisiae
Insulin prom inh – TRM-6 insulin promoter activity inhibition; TRM-6 cells (human fetal islet line), insulin promoter-eGFP reporter, imaging; reporter expression induced with tamoxifen; inhibition, % at 2 µM; actives 0.9% (n = 130,000);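 active means inhibition above the mean plus 3 SD, with well images judged a real hit on visual review, cut at about 60% in these data, passing the limit was not always enough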
Numbers without * were called inactive; · = not tested or not shown. Rows were chosen to be rich in hits. Some 12% of all compounds tested hit in one or more screens of this group.

SMILES	Lmaj promast	Insulin prom up	ROMK mod	KCC2 mod	WT yeast gro inh	Insulin prom inh
CCCOc1ccc(CSCCNC(=S)Nc2ccccc2)cc1	40	·	·	1.2	67*	-18
C/C=C/c1ccc(OCCCCNCc2ccco2)c(OC)c1	93*	0.05	-1.5	1.3	15	7
CC(C)CNC(=S)NC(=O)c1ccc(F)cc1	-2	0.45	-0.6	18*	15	-27
O=C(c1ccccc1)N1CCN=C1SCc1ccc([N+](=O)[O-])cc1	4	-0.59	·	-0.36	30	·
CC(=O)Nc1ccc(S(=O)(=O)Nc2nc3ccc(C)cc3s2)cc1	-18	-0.23	·	-0.54	-3	26
CC(/C=N/n1c(-c2ccc(Cl)cc2)n[nH]c1=S)=C\c1ccco1	-8	0.08	·	13*	72*	·
COc1ccc(C(C(=O)OCCN(C)C)c2ccccc2)cc1 (stereo not drawn)	-6	-0.01	·	0.19	-48	6
COc1ccc(CC(=O)Nc2ccc(C(C)=O)cc2)cc1	-1	·	0.07	-1.1	-2	25
COC(=O)c1sc(S(=O)(=O)Nc2ccc(Br)cc2)c(C(=O)OC)c1C	3	-1.2	0.39	0.31	50	12
Brc1cccc(OCCN2CCCCC2)c1	96*	-0.48	0.7	0.19	-8	54
O=C(Cn1cnc2c(cnn2-c2ccccc2)c1=O)N1CCN(c2ccc(F)cc2)CC1	-9	-0.19	0.045	-1.1	2	·
Cn1c(-c2ccc(F)cc2)cnc1NCc1cccc(F)c1	78*	-0.62	·	0.32	5	-31
Cc1ccc(C(=O)/C=C/c2cn(CC(O)CN3CCOCC3)c3ccccc23)cc1 (stereo not drawn)	53*	0.47	-1.7	3.8	51	·
O=C(NCC(c1cccnc1)N1CCOCC1)C1CCCCC1 (stereo not drawn)	-6	·	·	0.14	-10	35
CCn1c2ccccc2c2cc(/C=N/NC(=O)c3ccc(O)cc3)ccc21	67*	0.43	0.027	-0.36	5	-35
O=C(O)C1CCN(C(=O)c2scc3c2OCCO3)CC1	-2	0.26	-0.19	·	-3	·
Cc1ccc(S(=O)(=O)N/N=C/c2c(F)cccc2Cl)cc1	-3	0.08	-0.67	-0.27	-16	23
Clc1ccc(COc2ccccc2CNCc2cccnc2)cc1	99*	·	-2.8	-0.012	9	-45
CC1=Nc2cc(C(=O)O)ccc2Sc2ccc(C)cc21	-7	0.26	0.54	-1	-10	3
CNc1oc(-c2ccc(Cl)cc2)nc1P(=O)(c1ccccc1)c1ccccc1	44	2.4	0.25	-0.87	62*	·
Cc1nn(Cc2ccc(C(=O)Nc3nc4c(C)cccc4s3)o2)c(C)c1Br	21	-0.77	·	0.21	-6	-37
CCOP(=O)(/C(C#N)=C(/O)c1ccccc1)c1ccccc1 (stereo not drawn)	·	0.21	·	-0.84	·	·
N#CC(Sc1ccccn1)c1ccc(Cl)cc1Cl (stereo not drawn)	24	-0.94	-0.84	·	26	-46
CCN(CCO)C(=O)CC(c1ccccc1)c1cc(Br)ccc1O (stereo not drawn)	50*	-0.05	·	-0.33	-24	-60
CCOc1ccc2nc(N3CCC(C(=O)N4CCN(C(=O)c5ccco5)CC4)CC3)sc2c1	3	·	·	-0.2	13	-71
SMILES	Lmaj promast	Insulin prom up	ROMK mod	KCC2 mod	WT yeast gro inh	Insulin prom inh
CC(=O)c1cccc(NC(=O)C(C)OC(=O)CNC(=O)c2ccc(C)s2)c1 (stereo not drawn)	-6	0.34	0.11	-0.98	-3	·
COc1cccc(-c2cnc(NCc3cc(Cl)ccc3O)n2C)c1	63*	-1.7	-1.1	0.46	30	·
CCN1C(=O)/C(=C\C(=O)c2cccs2)c2cc(Br)ccc21	100*	-0.95	-2.2	0.23	87	-94
O=C(c1ccccc1)c1ccc(N2CCOCC2)c(F)c1	53*	0.03	-0.33	·	14	·
O=S(=O)(c1ccc(Cl)cc1)N1CCC(O)(CN2CCN(Cc3ccccc3)CC2)CC1	100*	-0.65	-0.8	-1.2	5	·
CC(=O)NCCOc1cccc(OCCNC(C)=O)c1	1	·	0.57	0.032	6	-144
CCCCn1cnc2c1c(=O)n(CC(=O)c1cc(C)n(C)c1C)c(=O)n2CC(C)C	96*	-0.43	·	·	-5	·
